In PubChem BioAssay (NCATS) one finds outcome data, which are given here for 16 compounds.

Inconclusive results are not listed. Activity calls are given as the source filed them. Calls follow the shape of the dose curve; as a rule, active = well fitted inhibition curve with a large enough effect; inconclusive = small, poorly fitted or top-dose-only effect; inactive = flat fitted curve, though single readings scatter. Residues, ends and D or L forms follow the SMILES beside them.

The assay concerns CRL-7250. Description: qHTS assay to identify novel small-molecules to repurpose for Merkel cell carcinoma treatment (AID 1296009). Also: nearly all actives have a fitted effect of over 60% in size. The settings on record: MCC and control cell lines, CellTiter-Glo viability, 72 h; at 44.8 µM (top of the series) unless noted. In short, it runs like this: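 After compound transfer in DMSO, plates were kept 72 hr at 37 degree celsius. Luminescent ATP signal from CellTiter-Glo served as viability measure, normalized against DMSO and no-cell controls.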
For `NC(=O)N1c2ccccc2C=Cc2ccccc21`, the call was inactive. With `COCCCOc1ccnc(CS(=O)c2nc3ccccc3[nH]2)c1C` (stereo unspecified) the entry was “inactive”. For `Nc1c[n+](N2CCOCC2)no1`, the compound was classed as inactive.

`O=c1[nH]c(=O)n([C@H]2C[C@H](O)[C@@H](CO)O2)cc1I`: the call was inactive. The value for `Cc1cccc(C)c1NC(=O)CN1CCCCCC1` was “inactive”. In the case of `FC(F)(F)c1ccccc1-n1ccnc1`, the compound was called inactive. Consider `O=C(NC(Cc1cc(=O)[nH]c2ccccc12)C(=O)O)c1ccc(Cl)cc1` (stereo unspecified), for which the compound was called inactive.

Take `COC(=O)[C@H](Cc1ccccc1)NC(=O)[C@@H](N)CC(=O)O` (H-Asp-Phe-OMe): the compound was called inactive.

`COc1ccc(C(=O)NCc2ccc(OCCN(C)C)cc2)cc1OC`: the outcome was inactive.

Turning to `Cc1onc(-c2c(Cl)cccc2Cl)c1C(=O)Cl`, the result was inactive. For `CCN(CC)CCNC(=O)c1ccc(N)cc1`, the compound was called inactive. With `O=C1OC(CN2CCOCC2)CN1/N=C/c1ccc([N+](=O)[O-])o1` (stereo unspecified), the compound was classed as inactive. `Nc1ncnc2c1ncn2[C@@H]1O[C@H](COP(=O)(O)O)[C@@H](O)[C@H]1O`: the compound was called inactive. With `Cc1cc(NS(=O)(=O)c2ccc(N)cc2)no1` the entry was “inactive”.

In the case of `Cc1cccc(C)c1NC(=O)c1cc(S(N)(=O)=O)c(Cl)cc1O`, the call was inactive.

In the case of `CC(C(=O)O)c1ccc(C(=O)c2ccccc2)s1` (stereo unspecified), the compound was classed as inactive.
